The text below walks through data of PubChem BioAssay AID708 (SRMLSC, 2007).

The whole screen tested about 65,000 compounds, of which fewer than 10 were called active. Only a sample is shown. Unmarked numbers belong to inactive results.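 The calls were made as follows: active = at 10 µM dose, initial 340 nm absorbance at least 2 fold that of control wells; inactive = change under 2 fold.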

The test is described as follows: A340 optical interference by library compounds – biochemical, MLSMR library, data from PS, PMK, MK assays, artefact control, profiling panel (AID 708).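 Also: initial absorbance extrapolated from kinetic A340 decline of NADH oxidation.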 To be noted: compound absorbance at 340 nm, fold over control; at 10 µM; hits give high values.
Turning to `CCCCCN(C(=O)NC(=O)Nc1ccccc1C)S(C)(=O)=O`, the fold change is 1.

For the compound `CCNc1nc(N)nc(Oc2ccc(OCC)nn2)n1`, the fold change was 1.07.

For `CCOC(=O)CSc1nncc2ccc(OC)c(OC)c12`, the fold change was 1.07.

Regarding `CCN(CC)S(=O)(=O)c1cc(C(=O)Nc2ccccn2)ccc1C`, the fold change was 1.09.

For the compound `Cc1c2cnn(-c3ccccc3)c(=O)c2c(C)n1CCCC(=O)N1CCN(C)CC1`, the fold change is 1.06.

Consider `CNC(=O)c1cc2c(ccc3ccccc32)oc1=N`, for which the fold change is 1.04.

`CSc1ncccc1C(=O)OCC(=O)N1CCOCC1`: the fold change was 1.01.

For `COc1ccc(-c2cn3ccsc3n2)cc1`, the fold change is 1.

Turning to `CCCn1c(C(O)c2ccc(OCC)cc2)nc2ccccc21` (configuration not stated), the fold change was 1.02.

For `O=C(NCc1ccco1)C1CCCN(S(=O)(=O)c2cccc3nonc23)C1` (configuration not stated), the fold change is 1.03.

With `CCn1nc(NC(=O)c2ccco2)c2cc3ccc(C)cc3nc21`, the fold change was 1.07.

As for `Cc1ccc(-n2nc(-c3ccco3)cc2C(=O)NCc2cccnc2)cc1`, the fold change is 0.99.

`COc1ccc(C2CC(c3ccc(C)cc3)Nc3nc(N)nn32)cc1` (configuration not stated): the fold change was 1.02.

For the compound `Cc1ccc(C(=O)Nc2nnc(-c3ccncc3)s2)o1`, the fold change was 1.33.

Turning to `CN(CCC#N)c1ncnc2scc(-c3ccccc3)c12`, the fold change is 1.03.

For the compound `COc1ccc(C2CC(c3ccc(C)cc3)Nc3ncnn32)cc1` (configuration not stated), the fold change is 0.99.

As for `CSc1nsc(SC)c1NC(=O)OC1CCCCC1`, the fold change is 1.03.

In the case of `Cc1ccc(NC2=NC(c3ccccc3)n3c(nc(C)cc3=O)N2)cc1` (configuration not stated), the fold change was 1.01.

For the compound `Cc1ccc(C2c3c(oc4ccc(C)cc4c3=O)C(=O)N2CCCN2CCOCC2)cc1` (configuration not stated), the fold change is 1.07.

For `Cc1occc1C(=O)Nc1nnc(-c2ccncc2)s1`, the fold change was 1.18.

As to `CCn1c(SCC(=O)NCc2ccco2)nnc1-c1ccc(N)cc1`, the fold change is 1.03.

As for `COc1cccc(OCCOc2cccc(/C=N/n3cnnc3)c2)c1`, the fold change is 1.05.

Turning to `C=CCn1c(CC(=O)Nc2cccc(OC)c2)nnc1SCC(=O)NC1CCCCC1`, the fold change is 1.04.

For the compound `Cc1ccc(NC(=O)CS(=O)CC(=O)N(c2ccccc2)C(C)C(=O)NC2CCCC2)cc1` (configuration not stated), the fold change was 0.99.

For `CCCOc1ccccc1-c1nc(SCCC(=O)O)n[nH]1`, the fold change was 1.

Consider `O=c1cccc(-c2ccc(Br)cc2)o1`, for which the fold change was 1.07.

As to `CN1C(C)(C)CC(NC(=O)CCC(=O)NC2CC(C)(C)N(C)C(C)(C)C2)CC1(C)C`, the fold change is 1.05.

As for `Cc1ccc(S(=O)(=O)NCc2csc(C)n2)c(C)c1`, the fold change was 0.97.

`CCOC(=O)c1ccccc1NC(=O)CC1Nc2ccccc2NC1=O` (configuration not stated): the fold change is 1.07.

For the compound `O=C(CCCOc1ccccc1)Nc1cccc(C(=O)O)c1`, the fold change is 1.03.

`O=P(c1cccs1)(c1cccs1)c1cccs1`: the fold change was 1.01.

In the case of `Cc1nnc(SCc2ccc(C(=O)c3ccc(Cl)cc3)o2)n1-c1ccccc1`, the fold change was 1.14.

For the compound `c1csc(-c2cn3c(n2)SCC3)c1`, the fold change is 1.03.

As for `COc1ccc(OCc2cccc(C(=O)N3CCCC3)c2)cc1`, the fold change was 0.98.

In the case of `CCCC(=O)C1=C(N(C)c2ccccc2)CC(C)(C)C(C(=O)OC)C1=O` (configuration not stated), the fold change is 1.04.

In the case of `c1ccc(-c2nnc(SCc3nc4ccccc4[nH]3)o2)cc1`, the fold change was 1.

As to `CC(=O)c1cccc(NC(=O)N2CCCC2C(=O)NCCC(C)C)c1` (configuration not stated), the fold change is 1.

`Cc1ccccc1S(=O)(=O)Cc1ccc(C(=O)NCCN2CCCCC2C)o1` (configuration not stated): the fold change is 0.98.

As for `CCOc1ccc(C2C(C(=O)O)c3ccccc3C(=O)N2CCN2CCOCC2)cc1` (configuration not stated), the fold change was 1.01.

As to `Cc1ccccc1OCCC(=O)Nc1c(C)n(C)n(-c2ccccc2)c1=O`, the fold change was 1.04.

Regarding `COc1ccccc1NC1=NC(c2ccc(Cl)cc2)N=C(N)N1` (configuration not stated), the fold change is 1.01.

For the compound `CC1CN(C(=O)CN2C(=O)NC(C)(c3ccccc3)C2=O)CC(C)O1` (configuration not stated), the fold change was 1.02.

With `CCC(C)Sc1nc(C)nc2c1c(=O)n(C)c(=O)n2C` (configuration not stated), the fold change is 1.03.

Consider `CCNc1nc(NCC)nc(N(C)n2cnnc2)n1`, for which the fold change is 1.02.

`CC(C)c1cc(C(=O)O)on1`: the fold change was 0.99.

For `O=C(CCCC(=O)N(CC(=O)NC1CCCC1)Cc1ccccc1Cl)Nc1ccccn1`, the fold change was 1.01.

Take `O=C(CCN1C(=O)C2C3C=CC(C3)C2C1=O)Nc1ccccc1F` (configuration not stated): the fold change was 0.99.

In the case of `COc1ccc(OC)c(C(c2nnnn2C(C)(C)C)N2CCc3ccccc3C2)c1` (configuration not stated), the fold change was 1.04.

As for `O=C(OCC(=O)N1CCN(C(=O)c2ccco2)CC1)c1ccccc1Cc1ccccc1`, the fold change is 1.

Consider `CC(C)CCNC(=O)CCNS(=O)(=O)c1ccc(Cl)cc1`, for which the fold change is 0.97.

Consider `Cc1cc(/C=N/n2cnnc2)c(C)n1-c1cccc(C(=O)O)c1`, for which the fold change was 1.11.

Turning to `O=C(CNCCO)NC12CC3CC(CC(C3)C1)C2`, the fold change was 1.03.

With `CCN(c1ccccc1)S(=O)(=O)c1ccc(N)cc1`, the fold change was 1.02.

In the case of `CC(=O)NS(=O)(=O)c1ccccc1`, the fold change is 1.

Regarding `CCC(CC)c1nnc(NS(=O)(=O)Cc2ccccc2)s1`, the fold change was 1.04.

As to `CCOc1cc(S(=O)(=O)NC2CC(C)(C)NC(C)(C)C2)ccc1F`, the fold change is 1.05.

Consider `O=C1CCCC(O)=C1C=NCCc1ccccc1`, for which the fold change was 0.99.

As for `O=C(Nc1cc(=O)[nH]c2ncnn12)c1ccccc1Cl`, the fold change is 0.98.

For `Cn1c2c(c(=O)n(C)c1=O)C(c1ccc(O)cc1)Nc1ccccc1O2` (configuration not stated), the fold change is 1.

As for `Cc1occc1C(=O)N1CCCc2ccccc21`, the fold change was 1.01.

In the case of `COc1ccc(C2SCCN2S(=O)(=O)c2ccccc2)cc1OC` (configuration not stated), the fold change is 0.98.

In the case of `Cc1cc(C)cc(N(C(C)C(=O)Nc2c(C)n(C)n(-c3ccccc3)c2=O)S(C)(=O)=O)c1` (configuration not stated), the fold change was 1.05.

As to `Cn1nnnc1SCC(=O)N1CCN(Cc2ccccc2)CC1`, the fold change is 1.01.

For `CC(=O)Nc1cc(C(=O)O)ccc1S(=O)(=O)c1ccc(Cl)cc1`, the fold change is 1.03.

For `CCC1CCCCN1CCNS(=O)(=O)c1ccc2c(c1)CCN2C(C)=O` (configuration not stated), the fold change is 1.03.

Consider `O=C(CSc1nnc(-c2ccoc2)o1)N1CCOCC1`, for which the fold change was 1.05.

For the compound `COc1cc(OC)cc(C(=O)NCCSCc2ccco2)c1`, the fold change is 1.02.

Consider `CC(=O)NC1CC2CCCC(C1)N2CC(=O)Nc1ccccc1` (configuration not stated), for which the fold change is 1.

For `COc1cc2[nH]c(=O)n(CCC(=O)NC3CCN(Cc4ccccc4)CC3)c(=O)c2cc1OC`, the fold change is 1.06.

Turning to `COC(=O)c1ccc(/C=N\n2c(C)nnc2C)cc1`, the fold change was 1.02.

Regarding `O=C(COc1ccccc1Cl)Nn1cnnc1`, the fold change is 1.08.

For the compound `Cc1cc(-n2nc(C)cc2C)n2ncc(-c3ccccc3)c2n1`, the fold change was 1.03.

Consider `CCOC(=O)c1c(CN2CCOCC2)n(-c2ccccc2)c2ccc(O)cc12`, for which the fold change was 0.98.

With `Cc1ccc2nc(S(=O)(=O)O)[nH]c2c1`, the fold change is 1.02.

Regarding `CC(=O)c1cc(C#N)c(SCC(=O)C(C)(C)C)nc1C`, the fold change was 1.07.

For `CC(=C1C(=O)c2ccccc2C1=O)N1CCN(c2ccccn2)CC1`, the fold change is 1.15.

Consider `CCS(=O)(=O)NCCc1ccc(OC)c(OC)c1`, for which the fold change was 1.02.

As for `CCOC(=O)COc1ccc(Cl)cc1C1NC(=O)NC(C)=C1C(C)=O` (configuration not stated), the fold change was 1.05.

Take `COc1ccc(-c2ccc(-c3noc(-c4ccncc4)n3)c(OC)n2)cc1`: the fold change is 1.09.

Regarding `CSc1nc(O)c(Cc2ccccc2)c(=O)[nH]1`, the fold change was 1.

For `COc1ccccc1N1CCN(C(=O)c2c(-c3c(Cl)cccc3Cl)noc2C)CC1`, the fold change is 0.98.

For `Cc1cccc(OCc2nnc(SCC(=O)N3CCN(C(=O)c4ccco4)CC3)n2C)c1C`, the fold change is 1.02.

As for `COCCn1nnnc1CN1CCC(NC(=O)Nc2cccc(OC)c2)CC1`, the fold change is 1.

As to `CC(=O)c1c(N2CCOCC2)nc(=S)n(Cc2ccccc2)c1C`, the fold change was 1.06.

Consider `COc1cc(CO)c(C2(CO)CCCC2)cc1OC`, for which the fold change was 1.04.

For `CCOC(=O)C1=C(O)CSC1=Nc1cccc(Cl)c1`, the fold change is 1.02.

For `CCOC(=O)c1ccc2[nH]c(C)c(CN3CCN(C)CC3)c(=O)c2c1`, the fold change was 1.

Consider `Cc1nn(-c2ccccc2)c(CC(C)(C)C(=O)O)c1C(=O)O`, for which the fold change is 1.02.

Consider `COc1ccc2c(c1OC)C(=O)N(c1ncn[nH]1)C2`, for which the fold change is 1.04.

Regarding `CC(C)(C)NC(=O)C(c1ccncc1)N(C(=O)CNC(=O)c1ccco1)c1ccc2c(c1)OCO2` (configuration not stated), the fold change was 0.98.

On to `COc1ccc(N2C(=O)C3CCCN3C2c2cc(OC)c(OC)cc2OC)cc1` (configuration not stated), for which the fold change was 1.01.

As for `O=C1c2ccccc2C(O)N1Cc1ccccc1Cl` (configuration not stated), the fold change is 1.03.

Consider `COc1cccc(C(=O)Nc2c3c(nn2-c2cccc(C)c2C)CS(=O)(=O)C3)c1OC`, for which the fold change is 1.01.

Regarding `CCC(=O)N1CCc2cc(S(=O)(=O)NC(C(=O)N3CCc4ccccc4C3)C(C)C)ccc21` (configuration not stated), the fold change is 1.

`CCOc1cc(C(=O)N2CCc3cc(OC)c(OC)cc3C2)ccc1OC(F)F`: the fold change was 0.97.

In the case of `O=C(Nc1cnn(Cc2ccc(Cl)cc2)c1)C1CCCC1`, the fold change was 1.03.

Consider `c1cc(-n2cnnn2)ccc1NC1=NCCC1`, for which the fold change is 1.01.

For the compound `O=C(C1CCCO1)N(Cc1ccccc1)c1ccccc1` (configuration not stated), the fold change is 1.03.

Take `CC(C)OC(=O)C(C#N)c1nc2ccccc2nc1N1CCN(Cc2ccc3c(c2)OCO3)CC1` (configuration not stated): the fold change was 1.02.

Turning to `CCN1CCN(C(=O)c2ccccc2N(C)S(=O)(=O)c2ccc(C)cc2)CC1`, the fold change was 1.05.

On to `COc1c(O)cccc1-c1nnn(CCC(=O)OCC(=O)c2ccccc2)n1`, for which the fold change was 1.01.

For `CS(=O)(=O)N(C(=O)NC(=O)NC1CCS(=O)(=O)C1)C1CCCCC1` (configuration not stated), the fold change is 1.04.
